Only some compounds are listed: those with a hit (about 7.1% of all), similar ones and a draw of the others.
PINK1 modulator = PINK1 expression modulation; PINK1 immunofluorescence, high-content cytometry, 24 h; Potency, µM (doses to about 76.6 µM), most hits filed as activators; actives 0.2% (n = 410,000); AID 624263; active = well fitted activation curve with a large enough effect; inconclusive = small, poorly fitted or top-dose-only effect; cell line not stated here; also: nearly all actives have a fitted effect of over 65% in size
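Fluorescence from anti-PINK1 antibody, together with nuclear and cell stains, was scanned on a laser-scanning cytometer. Before staining, stable-line cells were incubated 24 hours with compounds at 5 concentrations; primary antibody 12 h at 10 degrees C.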
SW480 rereplic = inducers of DNA re-replication in SW480 colon cancer cells; SW480 DNA re-replication, Hoechst DNA content imaging, 48 h; Potency, µM (titrated, usually from 46.1 µM), hits mostly activators; AID 624297; actives 1.8% (n = 340,000); also: nearly all actives have a fitted effect of over 55% in size
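Quantitative HTS format with DMSO vehicle controls; 48 hr drug incubation at 37 C, then 40 min Hoechst staining and scanning imager measurement at 405 nm excitation.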
S2 tox = viability counter-screen for ATXN expression inhibitors; S2 cells (HEK-293 line with an ATXN2-luciferase reporter) viability, CellTiter-Fluor protease fluorescence, 24 h; Potency, µM (series often up to 56.7 µM), hits mostly cytotoxic; actives 0.49% (n = 400,000); AID 651635; also: nearly all actives have a fitted effect of over 40% in size
IL-1B inflam inh = inhibitors of inflammasome signaling (IL-1 beta secretion) | THP-1 LPS/ATP IL-1B secretion, AlphaLISA, 16 h; active compounds read low | activity change, % at 57.5 µM | actives 4.7% (n = 360,000) | AID 743279; in the data active = activity change below about -50%; inconclusive = mostly about -30% to -49%
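THP-1 cells pretreated 1 hr with compounds (up to 57.5 uM final), then stimulated with LPS (250 ng/mL final) plus ATP (1.25 mM final); secreted IL-1B measured by AlphaLISA after 16 hr, decreased signal indicating inhibition.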
MCF10A rerep = DNA re-replication induction in MCF 10a cells | Potency, µM (top dose mostly 46.1 µM), hits mostly activators | MCF 10A DNA re-replication, Hoechst nuclear intensity, 48 h | actives 2.9% (n = 350,000); also: nearly all actives have a fitted effect of over 50% in size
ATXN2 expr inh = reduces ATXN2 reporter expression in HEK-293 cells | actives 0.72% (n = 360,000) | HEK-293 ATXN2-luciferase reporter, luminescence, 24 h | Potency, µM (doses to about 57 µM), actives largely listed as inhibitors; also: nearly all actives have a fitted effect of over 55% in size
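qHTS (up to 57 uM final) was run with 24 h compound exposure of reporter cells at 37 °C. Each well was multiplexed: SteadyGlo luminescence measured ATXN2-luciferase expression after a fluorogenic Gly-Phe-AFC viability readout (25 uM final).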
Large screens that a line does not name were inactive. Unless noted, calls follow the shape of the dose curve; as a rule, active = well fitted curve in the direction sought with a large enough effect; inconclusive = small, poorly fitted or top-dose-only effect, or another doubt; inactive = no such curve, though single readings can be large; an effect the other way counts as inactive or inconclusive.

CC(=O)Nc1ccc(CN(C)CC2CCCN(CCc3cccc(C(F)(F)F)c3)C2)cc1 (configuration not stated)	SW480 rereplic inconclusive, IL-1B inflam inh -69.2, MCF10A rerep inconclusive
CC(=O)N1N=C(c2ccc(NS(=O)(=O)c3ccccc3)cc2)CC1c1ccco1 (configuration not stated)	SW480 rereplic 11.6µM, MCF10A rerep inconclusive, ATXN2 expr inh inconclusive
O=C(Nc1ccccc1N1CCN(C(=O)c2ccccc2)CC1)c1cc2ccccc2o1	none
N#Cc1ccccc1COC(=O)c1ccc2c(c1)OCCO2	SW480 rereplic inconclusive, IL-1B inflam inh -50
Cc1ccccc1OCCNc1cc(N2CC(C)NC(C)C2)ccc1[N+](=O)[O-] (configuration not stated)	S2 tox 24µM, IL-1B inflam inh inconclusive, ATXN2 expr inh inconclusive
CCc1nnc2n1N=C(c1ccc(Br)cc1)CS2	none
O=c1[nH]c2ccc([N+](=O)[O-])cc2nc1/C=C(\O)c1ccccc1	PINK1 modulator 28µM, S2 tox inconclusive (no result: ATXN2 expr inh)
CCOc1ccccc1NC(=S)NCCCn1ccnc1	SW480 rereplic inconclusive, S2 tox inconclusive, MCF10A rerep 0.581µM
CCOC(=O)c1c(C)oc2c1cc(O)c1ccccc12	none
Cc1cc(C)nc(N2CCN(c3nc(-c4ccccc4)nc4c3oc3ccccc34)CC2)n1	none (no result: ATXN2 expr inh)
Cc1ccc2nc(-c3ccc(C)o3)c(Nc3ccc(Cl)cc3)n2c1	none (no result: SW480 rereplic, S2 tox, IL-1B inflam inh, MCF10A rerep, ATXN2 expr inh)
COc1ccc(NS(=O)(=O)c2ccc(-n3nnc4ccccc43)c([N+](=O)[O-])c2)cc1	PINK1 modulator inconclusive
CCOC(=O)C(C(=O)Nc1ccccc1)C1CCCCC1 (configuration not stated)	none
Cc1cn(-c2cc(NC(=O)c3ccc(C)c(NC(=O)c4cccc(-c5cn[nH]c(=O)c5)c4)c3)cc(C(F)(F)F)c2)cn1	IL-1B inflam inh -94, MCF10A rerep inconclusive
Brc1ccc2ncnc(Nc3cccc4ccccc34)c2c1	S2 tox inconclusive, IL-1B inflam inh -80
NNc1nc(-c2ccccc2)cc(-c2ccc(Br)cc2)n1	SW480 rereplic inconclusive, IL-1B inflam inh -56, ATXN2 expr inh inconclusive
CCc1ccc(C(C)NC(=O)C2(C)CC2(Br)Br)cc1 (configuration not stated)	IL-1B inflam inh -60.7
COC(=O)c1ccc2c(=O)n(CCCCCC(=O)NCCc3ccc(Cl)cc3)c(=O)[nH]c2c1	none (no result: SW480 rereplic, S2 tox, IL-1B inflam inh, MCF10A rerep, ATXN2 expr inh)
COc1ccc(CCNC(=O)c2ccc3c(c2)N(Cc2ccc(F)cc2)CCS3)c(OC)c1	IL-1B inflam inh -55
O=C1C(=C(c2ccccc2)N2CCOCC2)Cc2ccccc21	S2 tox inconclusive, IL-1B inflam inh -104 (no result: SW480 rereplic, MCF10A rerep, ATXN2 expr inh)
Cc1ccc(S(=O)(=O)Nc2ccc(-c3cn4ccc(C)cc4n3)cc2)cc1	SW480 rereplic 0.73µM, MCF10A rerep 21µM (no result: ATXN2 expr inh)
CCOc1cc(CNc2ccc3c(c2)OCCO3)cc(Br)c1OCC(N)=O	none
COC(=O)c1ccc(-c2nc(O)c(C)s2)cc1	none
O=C(NCCc1ccc(Cl)cc1)c1ccc(CS(=O)(=O)Cc2ccccc2F)o1	S2 tox 20µM, ATXN2 expr inh inconclusive (no result: SW480 rereplic, IL-1B inflam inh, MCF10A rerep)
CC#CCC(C)[C@H](O)/C=C/[C@@H]1[C@H]2C/C(=C/CCCC(=O)O)C[C@H]2C[C@H]1O (some centres not stated)	none (no result: PINK1 modulator, SW480 rereplic, IL-1B inflam inh, MCF10A rerep, ATXN2 expr inh)
CC(C)=C1SC(N2CCN(c3ccc(C)cc3)CC2)=NC1=O	none
O=C(Nc1ccccc1Oc1cccnc1)C1CCCN(C/C=C/c2ccc(F)cc2)C1 (configuration not stated)	S2 tox inconclusive, IL-1B inflam inh -59.0, MCF10A rerep inconclusive
N#CC1=C(N)Oc2n[nH]c(-c3cccs3)c2C1c1ccncc1 (configuration not stated)	S2 tox inconclusive
O=[N+]([O-])c1ccc(O)c(/C=N/Nc2ncnc3c2cnn3-c2ccccc2)c1	SW480 rereplic 2.3µM, S2 tox inconclusive, ATXN2 expr inh 2.8µM
COc1ccc(OC)c(NC(=O)CN2C(=O)COc3ccc(S(=O)(=O)NC4CCCC4)cc32)c1	none (no result: SW480 rereplic, S2 tox, IL-1B inflam inh, MCF10A rerep, ATXN2 expr inh)
O=C(ONC1=NCCCCC1)c1cccc([N+](=O)[O-])c1	none
CN1CCN(/N=C/c2ccc(N(c3ccccc3)c3ccccc3)cc2)CC1	IL-1B inflam inh -51, MCF10A rerep 16µM, ATXN2 expr inh 0.84µM (no result: S2 tox)
CCNc1nc(N)nc(-c2cc(Cl)ccc2O)n1	IL-1B inflam inh -85, MCF10A rerep inconclusive
CC(Nc1cc(N2CCN(C(=O)C(C)(C)C)CC2)ccc1[N+](=O)[O-])c1ccccc1 (configuration not stated)	S2 tox inconclusive
C=C(C)C1(O)OC(=O)C=C1OC (configuration not stated)	SW480 rereplic inconclusive, IL-1B inflam inh -76, MCF10A rerep inconclusive
O=C(O)c1ccc(C2Nc3ccccc3-c3nnc(SCc4ccc(Cl)cc4)nc3O2)cc1 (configuration not stated)	none (no result: SW480 rereplic, S2 tox, IL-1B inflam inh, MCF10A rerep, ATXN2 expr inh)
Cc1ccccc1CNC(=O)CN1C(=O)C2CCCCN2c2ccc(C(=O)N3CCCC3)cc21 (configuration not stated)	none (no result: SW480 rereplic, IL-1B inflam inh, MCF10A rerep)
COCCNC(=S)NN=C1CCC(c2ccccc2)CC1 (configuration not stated)	SW480 rereplic inconclusive
O=C(CSc1nc2ccccc2nc1SCC(=O)N1CCCCC1)N1CCCCC1	S2 tox inconclusive, IL-1B inflam inh -59.5, ATXN2 expr inh inconclusive
COCCNC(=O)c1cc2c(=O)n3cccc(C)c3nc2n1C	MCF10A rerep inconclusive
COC(=O)CNC(=O)COC(=O)/C=C/c1cccs1	IL-1B inflam inh inconclusive
COc1ccc(NC(=O)c2cc3c(=O)n(Cc4cccs4)ccc3nc2C)c(OC)c1	none (no result: SW480 rereplic, IL-1B inflam inh, MCF10A rerep)
Cc1ccc2nsnc2c1NC(=O)c1ccc(-c2cc(Cl)ccc2Cl)o1	SW480 rereplic 13µM, S2 tox inconclusive, ATXN2 expr inh inconclusive
O=C(Cn1ncc2c3ccccc3n(Cc3ccc(Cl)cc3)c2c1=O)NCc1ccccn1	none (no result: SW480 rereplic, IL-1B inflam inh, MCF10A rerep)
N#CC1=C(N)OC2=C(CCc3ccccc32)C1c1ccccc1Cl (configuration not stated)	SW480 rereplic 8.2µM, IL-1B inflam inh -73, MCF10A rerep 2.9µM
Cc1ccc2c(c1)CN(CCNC(=O)c1ccc3nc(C)[nH]c3c1)CC(C)O2 (configuration not stated)	none (no result: SW480 rereplic, IL-1B inflam inh, MCF10A rerep, ATXN2 expr inh)

Compound activity (PubChem)
